Experiment [1] has as its target Cytochrome P450 3A4 (Homo sapiens) (UniProt P08684). Kind of experiment: qHTS Assay for Inhibitors and Substrates of Cytochrome P450 3A4 (AID 884). Also: nearly all actives have a fitted effect of over 50% in size. Also: potency is read from the fitted curve at half-maximal effect. As to activity change, negative = inhibition: % is scaled to controls: 0 for no effect and ±100 for the full control effect. Summed up:
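Luminescent readout of luciferin produced by CYP3A4 (20 nM) dealkylation of Luciferin-PPXE, 25 uM (its KM). NADPH-driven reaction ran 60 min at RT after 10 min compound preincubation; data scaled to 57 uM ketoconazole as 100% inhibition.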
A general note: In qHTS, concentration-response curves come from the screen itself.

For experiment [2] the target is unchanged. The experiment can be described thus: qHTS Assay for Activators of Cytochrome P450 3A4 (AID 885). Also: nearly all actives have a fitted effect of over 65% in size. Summed up:
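Using 20nM recombinant human CYP3A4 in potassium phosphate (200mM), substrate Luciferin-PPXE at 25uM, luminescent luciferin detection followed a 60-min RT NADPH reaction; data scaled to 57 uM ketoconazole.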

Experiment [3] is described as follows: Confirmation and Secondary Assay for Modulators of Hemoglobin Beta Chain Splicing at IVS2 654 locus (AID 910).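 Also: HeLa cells stably carrying EGFP split by mutant beta-globin IVS2-654 intron; % of control where 0% means no effect.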 In short, it runs like this: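 HeLa cells stably expressing EGFP interrupted by β-globin IVS2-654 intron, seeded overnight in Opti-MEM/2% FCS, then treated 2 days at 37 °C. Restored splicing read as total peak GFP intensity per well by laser scanning cytometry (488 nm excitation, 500–520 nm emission); 500 nM antisense PNA as control.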

The nature of experiment [4]: Confirmation and Secondary Assay for Modulators of Hemoglobin Beta Chain Splicing at IVS2 705 locus (AID 930).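 Also: HeLa cells stably expressing the EGFP-705 splicing reporter; GFP fluorescence per well restored by corrected splicing of the IVS2-705 intron in EGFP; % of control where 0% means no effect.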 In short, it runs like this: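 Secondary splice-site specificity test uses HeLa expressing CMV-driven EGFP interrupted by IVS2-705; cells were treated 2 days at 37C with 500 nM antisense PNA as positive control.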
Experiment [5] can be described thus: qHTS Assay for Lipid Storage Modulators (AID 1519; calls by dose curve; as to activity change, negative = inhibition: % is scaled to controls: 0 for no effect and ±100 for the full control effect). Conditions: Drosophila S3 cells, BODIPY lipid droplet/cell ratio, laser cytometry, cells loaded with oleic acid; for activity change, negative = inhibition: at 57.5 µM (top of the series). Summed up: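 Cells seeded at 5,000 per well were treated with compounds over a concentration series and loaded with oleic acid (400 uM, as added). Lipid droplet fluorescence (488 nm excitation, 500-530 nm channel) was read by laser-scanning cytometry and normalized to 20 uM Triacsin C.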

For experiment [6], the target named is Ubiquitin carboxyl-terminal hydrolase 1 (Homo sapiens) (UniProt O94782). Kind of experiment: Inhibitors of USP1/UAF1: Pilot qHTS (AID 504865). Also: nearly all actives have a fitted effect of over 35% in size. Also: potency is read from the fitted curve at half-maximal effect.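 As to activity change, negative = inhibition: rhodamine fluorescence freed from ubiquitin-rhodamine substrate followed over time; top concentration of the series differs between compounds; % is scaled to controls: 0 for no effect and ±100 for the full control effect.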 In short, it runs like this:
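Enzyme-free wells gave the negative control, while test wells held 1nM USP1/UAF1 preincubated with compound for 15 min at room temperature. Ub-Rho at 150nM final started the reaction, and fluorescence at 480/540 nm was recorded kinetically.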

The target of experiment [7] is DNA dC->dU-editing enzyme APOBEC-3G (Homo sapiens) (UniProt Q9HC16). Kind of experiment: qHTS for inhibitors of Vif-A3G interactions: Validation (AID 588379). Also: 0% is about no effect. In short, it runs like this: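 Yellow fluorescence (Ex 488, Em 500-530) of Vif-coexpressing HeLa A3G-eYFP cells, scanned by Acumen cytometer, reports blocked A3G degradation. Cells plated at 700/well overnight at 37 deg C before compound addition, then a further overnight compound incubation at 37 deg C.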

Experiment [8] deals with Luciferin 4-monooxygenase (Photinus pyralis) (UniProt P08659). Kind of experiment: Biochemical firefly luciferase enzyme assay for NPC (AID 624030).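 Also: purified P. pyralis luciferase at 10 nM with luciferin and ATP substrate; 0% = DMSO and -100% = full luciferase inhibition by PTC124 control; nearly all actives have a fitted effect of over 70% in size.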 Summed up: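 Purified P. pyralis luciferase at 10 nM in 50 mM Tris Acetate (final), luminescence read within 5 minutes of enzyme addition to compounds. Activity normalised to PTC124 versus DMSO; concentration-response curves classed by r2, magnitude and activity.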

Setting [9] is: measured here: cell count channel max response.
Setting [10] is: measured here: lipid channel max response.

Inconclusive results are not listed. Activity calls are given as the source filed them. Unless noted, calls follow the shape of the dose curve; as a rule, active = well fitted curve in the direction sought with a large enough effect; inconclusive = small, poorly fitted or top-dose-only effect, or another doubt; inactive = no such curve, though single readings can be large; an effect the other way counts as inactive or inconclusive.

Chain of Cytochrome P450 3A4 (Homo sapiens) (P08684 whole entry, looked up): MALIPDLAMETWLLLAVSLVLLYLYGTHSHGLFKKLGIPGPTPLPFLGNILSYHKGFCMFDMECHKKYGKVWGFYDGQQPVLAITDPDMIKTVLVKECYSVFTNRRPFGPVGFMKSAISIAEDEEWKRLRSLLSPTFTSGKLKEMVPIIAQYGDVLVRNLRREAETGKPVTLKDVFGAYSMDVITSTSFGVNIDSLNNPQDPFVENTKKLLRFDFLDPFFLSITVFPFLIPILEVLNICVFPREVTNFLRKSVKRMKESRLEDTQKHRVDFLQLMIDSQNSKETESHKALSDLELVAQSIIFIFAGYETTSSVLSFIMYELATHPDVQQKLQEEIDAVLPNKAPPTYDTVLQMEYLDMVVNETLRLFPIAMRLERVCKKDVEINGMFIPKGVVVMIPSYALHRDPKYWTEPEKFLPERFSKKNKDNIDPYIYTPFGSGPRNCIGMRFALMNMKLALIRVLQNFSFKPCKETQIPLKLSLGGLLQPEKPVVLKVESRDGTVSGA
Chain of DNA dC->dU-editing enzyme APOBEC-3G (Homo sapiens) (Q9HC16 whole entry, looked up): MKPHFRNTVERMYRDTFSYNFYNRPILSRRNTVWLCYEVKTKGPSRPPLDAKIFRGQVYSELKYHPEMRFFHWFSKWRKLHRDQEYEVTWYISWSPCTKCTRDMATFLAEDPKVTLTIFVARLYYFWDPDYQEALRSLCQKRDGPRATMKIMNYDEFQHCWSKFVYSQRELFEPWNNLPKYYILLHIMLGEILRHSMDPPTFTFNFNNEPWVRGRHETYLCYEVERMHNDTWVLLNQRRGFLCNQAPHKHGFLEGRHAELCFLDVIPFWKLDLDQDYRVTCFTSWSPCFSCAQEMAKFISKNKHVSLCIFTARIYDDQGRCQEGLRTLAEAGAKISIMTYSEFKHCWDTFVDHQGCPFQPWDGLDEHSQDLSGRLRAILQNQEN
Chain of Ubiquitin carboxyl-terminal hydrolase 1 (Homo sapiens) (O94782 whole entry, looked up): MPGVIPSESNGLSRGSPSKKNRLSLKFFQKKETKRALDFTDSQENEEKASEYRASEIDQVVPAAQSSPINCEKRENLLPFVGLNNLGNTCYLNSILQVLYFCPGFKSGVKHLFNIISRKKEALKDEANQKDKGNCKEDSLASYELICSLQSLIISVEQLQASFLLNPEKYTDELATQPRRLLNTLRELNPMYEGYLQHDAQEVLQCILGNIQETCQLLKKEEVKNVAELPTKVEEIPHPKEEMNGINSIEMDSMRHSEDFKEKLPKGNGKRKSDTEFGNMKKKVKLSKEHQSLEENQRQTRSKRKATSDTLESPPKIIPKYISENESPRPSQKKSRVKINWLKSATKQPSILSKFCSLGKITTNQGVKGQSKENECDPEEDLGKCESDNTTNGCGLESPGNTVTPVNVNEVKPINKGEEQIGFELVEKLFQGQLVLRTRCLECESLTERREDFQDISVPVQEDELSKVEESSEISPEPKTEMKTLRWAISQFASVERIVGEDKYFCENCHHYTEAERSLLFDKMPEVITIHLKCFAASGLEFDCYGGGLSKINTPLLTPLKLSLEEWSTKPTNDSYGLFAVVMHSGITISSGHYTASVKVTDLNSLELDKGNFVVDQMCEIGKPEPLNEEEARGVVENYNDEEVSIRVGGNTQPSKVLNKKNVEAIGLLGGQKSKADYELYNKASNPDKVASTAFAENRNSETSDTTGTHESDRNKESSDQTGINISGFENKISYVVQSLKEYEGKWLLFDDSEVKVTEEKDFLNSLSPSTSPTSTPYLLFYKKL
Chain of Luciferin 4-monooxygenase (Photinus pyralis) (P08659 whole entry, looked up): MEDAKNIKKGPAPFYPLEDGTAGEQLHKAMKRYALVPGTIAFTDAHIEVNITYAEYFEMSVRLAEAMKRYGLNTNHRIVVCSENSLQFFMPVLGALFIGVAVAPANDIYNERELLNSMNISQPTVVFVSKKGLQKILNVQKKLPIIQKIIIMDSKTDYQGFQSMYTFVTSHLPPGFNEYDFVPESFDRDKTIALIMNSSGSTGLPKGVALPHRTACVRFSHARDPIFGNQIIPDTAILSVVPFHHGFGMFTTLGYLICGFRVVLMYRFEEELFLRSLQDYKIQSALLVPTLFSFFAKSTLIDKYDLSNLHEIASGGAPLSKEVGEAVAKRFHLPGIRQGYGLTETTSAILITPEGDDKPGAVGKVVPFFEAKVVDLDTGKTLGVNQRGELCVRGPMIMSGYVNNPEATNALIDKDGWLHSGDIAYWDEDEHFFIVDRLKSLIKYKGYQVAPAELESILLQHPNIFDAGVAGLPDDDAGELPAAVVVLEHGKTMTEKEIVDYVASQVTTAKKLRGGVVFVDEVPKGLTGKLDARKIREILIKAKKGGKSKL

For the compound `COc1cc(OC)c2c(=O)c(OC)c(-c3ccc(OC)c(OC)c3)oc2c1`, in experiment [1], the Potency is 1.26 µM (active). In addition, the Potency entry in experiment [2], in experiment [3], in experiment [4] and in experiment [6] was “inactive” each time. Moreover, the activity change, negative = inhibition in experiment [5] was 1.54% (inactive). The results for the max response in experiment [5] (setting [9]) and in experiment [5] (setting [10]) were 14.1% and 15.7%, respectively.

Consider `CC1=CC(=O)[C@@H]2C[C@H]1C2(C)C`, for which the Potency result in experiment [1] and in experiment [6] was “inactive” in each case. Moreover, in experiment [5], the activity change, negative = inhibition was 4.82% (inactive). Moreover, the max response in experiment [5] (setting [9]) was -1.97%; in experiment [5] (setting [10]), -0.655%. For the same compound, the call in experiment [7] was inactive.

`C=CC1=C(C(=O)O)N2C(=O)C(NC(=O)/C(=N\O)c3csc(N)n3)C2SC1` (stereo not given): the Potency entry in experiment [1], in experiment [3], in experiment [6] and in experiment [8] was “inactive” in each case. Further, the activity change, negative = inhibition in experiment [5] is 3.88% (inactive). The figures for the max response in experiment [5] (setting [9]) and in experiment [5] (setting [10]) were 11.5% and 17.7%, respectively.

Turning to `O=C1c2ccccc2C(=O)c2c(O)c(O)cc(O)c21`, the Potency result in experiment [2], in experiment [3] and in experiment [4] was “inactive” in each case. Also, the activity change, negative = inhibition in experiment [5] is 12.2% (inactive). In addition, the max response in experiment [5] (setting [9]) is -4.21%; in experiment [5] (setting [10]) it was 7.97%. Moreover, in experiment [6], the Potency was 25.1 µM (active). Further, the call in experiment [7] was inactive.

As for `Cc1ccc2c(c1)CC[C@H]1CC(=O)CC[C@@]21C`, in experiment [1], the Potency is 15.8 µM (active). For the same compound, the Potency result in experiment [2], in experiment [3], in experiment [4] and in experiment [6] was “inactive” throughout. For the same compound, the activity change, negative = inhibition in experiment [5] is 2.54% (inactive). In addition, the max response in experiment [5] (setting [9]) is -2.47%; in experiment [5] (setting [10]), 1.9%.

On to `COC(=O)CCCC[C@@H]1SC[C@@H]2NC(=O)N[C@@H]21`, for which the Potency entry in experiment [1] and in experiment [6] was “inactive” throughout. In experiment [5], the activity change, negative = inhibition was 0.0624% (inactive). Further, the max response is -0.817% in experiment [5] (setting [9]) and 0.263% in experiment [5] (setting [10]). Moreover, the result in experiment [7] was inactive.

For `NC(=O)NCCC[C@H](N)C(=O)O`, the Potency entry in experiment [1] and in experiment [6] was “inactive” throughout. For the same compound, the activity change, negative = inhibition in experiment [5] is -0.41% (inactive). In addition, the results for the max response in experiment [5] (setting [9]) and in experiment [5] (setting [10]) were -16.4% and -15.2%, respectively. Further, in experiment [7], the call was inactive.

For `C=C1C2CC[C@@]3(C)C(c4ccoc4)OC(=O)C[C@@]13OC1CC(=O)C(C)(C)C(CC(=O)OC)[C@]12C` (stereo not given in full), the Potency in experiment [1] is 5.01 µM (active). Besides, the Potency result in experiment [2], in experiment [3], in experiment [4] and in experiment [6] was “inactive” each time. Also, the activity change, negative = inhibition in experiment [5] was 0.233% (inactive). For the same compound, the max response was -7.73% in experiment [5] (setting [9]) and -5.31% in experiment [5] (setting [10]).

With `O=C(O)C1OC(O)C(O)C(O)C1O` (stereo not given), the Potency entry in experiment [1] and in experiment [6] was “inactive” in each case. Further, in experiment [5], the activity change, negative = inhibition is -3.53% (inactive). Also, the max response in experiment [5] (setting [9]) was -1.15%; in experiment [5] (setting [10]), -5.5%. Further, in experiment [7], the outcome was inactive.

As for `COC1C(O)C(CO)OC1n1cnc2c(=O)[nH]c(N)nc21` (stereo not given), the Potency result in experiment [1] and in experiment [6] was “inactive” each time. In experiment [5], the activity change, negative = inhibition was 5.46% (inactive). For the same compound, the max response came to 13.5% in experiment [5] (setting [9]) and 20.7% in experiment [5] (setting [10]).

As for `COc1cc2c(cc1OC)Cc1cc(OC)c(OC)cc1Cc1cc(OC)c(OC)cc1C2`, the Potency in experiment [1] was 12.6 µM (active). Moreover, the Potency entry in experiment [2], in experiment [3], in experiment [4] and in experiment [6] was “inactive” throughout. For the same compound, the activity change, negative = inhibition in experiment [5] was -1.62% (inactive). For the same compound, the max response in experiment [5] (setting [9]) was found to be 2.54%; in experiment [5] (setting [10]) it was 2.42%.

For `COc1ccc2c(c1OC)C(=O)O[C@H]2C1c2c(cc3c(c2OC)OCO3)CCN1C` (stereo not given in full), the Potency entry in experiment [2], in experiment [3], in experiment [4] and in experiment [6] was “inactive” each time. The activity change, negative = inhibition in experiment [5] is 8.59% (inactive). Moreover, the max response in experiment [5] (setting [9]) came out at 20.9%; in experiment [5] (setting [10]), 32.4%. In experiment [7], the result was inactive.

For the compound `C[C@H]1C[C@]2(O[C@@H]2C)C(=O)O[C@@H]2CCN(C)C/C=C(/COC(=O)[C@]1(C)O)C2=O`, the Potency entry in experiment [2] and in experiment [6] was “inactive” throughout. For the same compound, the activity change, negative = inhibition in experiment [5] is -0.98% (inactive). The values for the max response in experiment [5] (setting [9]) and in experiment [5] (setting [10]) were -19.3% and -21.3%, respectively. Besides, in experiment [7], the compound was called inactive.

Source of the values: PubChem BioAssay (NCATS).
